The list is not random: actives were taken first. Their share in the collection is about 3.2%.
PG9 binder: binders of HIV-1 gp120 antibody PG9, primary screen, biochemical, TR-FRET. HIV-1 gp120 / PG9 antibody interaction. TR-FRET gp120-PG9 antibody binding. inhibition, % at 6.7 µM. hit rate 0.43% among 360,000; in the data active = inhibition above about 8.5%
MsrA inh: bovine MsrA enzyme inhibitors, primary screen, biochemical, absorbance, HTS; Methionine sulfoxide reductase A (Bos taurus); purified bovine MsrA, absorbance read-out; inhibition, % at 15.5 µM; hit rate 0.75% among 360,000; AID 651718, 2012; in the data active = inhibition above about 4.5%;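 note: 0% = vehicle wells with enzyme and 100% = reference inhibitor wells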
rCAG RNA binder: binders of r(CAG) RNA repeats, primary screen, biochemical, fluorescence; r(CAG) RNA repeat, TO-PRO-1 dye displacement fluorescence; inhibition, % at 3 µM; hit rate 1.3% among 370,000;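 active = inhibition above the plate cutoff, the mean of all test compounds on that plate plus 3 SD, cut at about 35% in these data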;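 note: 0% = DMSO alone and 100% = 100 µM mitoxantrone as full dye displacement; higher means more dye released from RNA so lower well fluorescence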
MsrA act: bovine MsrA enzyme activators, primary screen, biochemical, absorbance, HTS. Methionine sulfoxide reductase A (Bos taurus). purified bovine MsrA, absorbance read-out. activation, % at 10.6 µM. hit rate 0.3% among 360,000. AID 602163, 2012; in the data active = activation above about 7.5%;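 note: 0% = vehicle and 100% = reference activator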
HGIII-sPLA2 inh: human group III sPLA2 inhibitors, primary screen, biochemical, QFRET, BODIPY PC-A2 liposome substrate; Group 3 secretory phospholipase A2 (Homo sapiens), Q9NZ20; inhibition, % at 12.2 µM; AID 743126, 2013; QFRET BODIPY PC-A2 liposome hydrolysis, fluorescence; hit rate 0.56% among 370,000;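 active = inhibition above mean plus 3 SD of compounds lying within the high and low control bounds, cut at about 19% in these data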;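 note: 0% = median of test compound wells and 100% = no enzyme DMSO wells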
Target sequence (Q9NZ20 whole entry, looked up): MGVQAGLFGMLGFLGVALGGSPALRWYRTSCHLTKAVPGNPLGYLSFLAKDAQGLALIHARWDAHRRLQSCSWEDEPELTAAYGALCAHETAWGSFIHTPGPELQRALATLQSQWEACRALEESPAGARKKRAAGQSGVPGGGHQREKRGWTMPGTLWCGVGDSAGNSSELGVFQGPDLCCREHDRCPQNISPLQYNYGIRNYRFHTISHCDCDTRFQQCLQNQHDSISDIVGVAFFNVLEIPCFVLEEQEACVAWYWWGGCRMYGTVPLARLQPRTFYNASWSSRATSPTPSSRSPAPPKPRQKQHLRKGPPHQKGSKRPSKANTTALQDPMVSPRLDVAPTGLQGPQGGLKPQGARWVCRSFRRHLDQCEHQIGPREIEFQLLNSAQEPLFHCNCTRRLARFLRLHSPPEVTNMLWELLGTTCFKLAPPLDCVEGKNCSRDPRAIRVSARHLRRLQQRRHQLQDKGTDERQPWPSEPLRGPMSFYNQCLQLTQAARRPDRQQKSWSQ
rCAG bind conf: small molecules binding CAG repeat RNA – biochemical, fluorescence, confirmation; r(CAG) RNA repeat, TO-PRO-1 dye displacement fluorescence; inhibition, % at 3 µM; hit rate 70% among 4,300; shares compounds with rCAG RNA binder;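 active = inhibition above a per-plate cutoff, the mean inhibition of sample wells plus 3 SD, cut at about 35% in these data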;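 note: loss of TO-PRO-1 fluorescence as compound displaces dye from 1x1 AA loop RNA; 0% = DMSO only wells and 100% = 100 µM mitoxantrone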
DNA CAG counter: displacement of TO-PRO-1 from CAG DNA duplex, counter-screen for rCAG RNA repeat binder project, biochemical, fluorescence, TO-PRO-1 dye, d(CAG) DNA oligo; AID 652068, 2013; hit rate 94% among 4,300; inhibition, % at 3 µM; shares compounds with rCAG RNA binder; d(CAG) DNA oligo TO-PRO-1 dye displacement;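 active = inhibition above its plate's cutoff, the mean test-well inhibition plus 3 SD, cut at about 4.8% in these data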;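 note: 0% = DNA dye mix with DMSO and 100% = 100 µM mitoxantrone; hits displace the dye from DNA and so lower well fluorescence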
* = called active by the depositor; · = no result shown.

SMILES	PG9 binder	MsrA inh	rCAG RNA binder	MsrA act	HGIII-sPLA2 inh	rCAG bind conf	DNA CAG counter
CCOC(=O)c1ccc(NC(=O)/C=C/c2cccs2)cc1	-0.5	3.3	3.6	-7.7	-33.7	·	·
CCCCn1c(-c2csc(C(C)C)c2)n[nH]c1=S	-0.2	0.9	0.8	-4.4	2.7	·	·
NNc1nc(Nc2ccc([N+](=O)[O-])cc2)nc(N2CCCCCC2)n1	-0.8	0.9	35.9*	-3.7	-5.6	28.8	16.3*
Cc1ccc(CNC(=O)C(C)OC(=O)c2ccco2)cc1 (stereo not given)	4.5	-0.8	56.5*	-3.8	2.7	1.7	-1.2
CC(=O)NS(=O)(=O)c1ccc(NC(=O)c2cc(-c3ccc(C)cc3)nc3ccccc23)cc1	-0.8	2.2	53.5*	-1.5	-30.4	35.3*	9.3*
COc1cc(NS(=O)(=O)c2ccc(NC(=S)NC(=O)C3CCCC3)cc2)nc(OC)n1	-3.5	-0.7	44.5*	6.2	-26.7	32.9	10.2*
Cc1nc2ccc(-c3nc4ccc(N)cc4[nH]3)cc2[nH]1	-12.3	3.5	3.9	-4.3	2.0	·	·
Cc1cc(C(=O)Nc2ccc(S(=O)(=O)Nc3onc(C)c3C)cc2)cs1	0.9	-0.2	10.4	-10.0	-14.1	·	·
O=[N+]([O-])c1cc(S(=O)(=O)O)cc([N+](=O)[O-])c1NN(c1ccccc1)c1ccccc1	-1.9	-0.9	48.4*	-0.2	-20.3	35.6*	10.8*
O=C(/C=C/c1ccccc1)Nc1scc(-c2ccccc2)c1C(=O)O	0.4	2.9	55.2*	5.7	-9.2	32.6	6.0*
O=C(O)c1cccc(N/N=C/C2=C(Cl)c3cc(Cl)ccc3SC2)c1	-1.3	-0.5	34.8*	-4.4	-6.6	80.0*	49.8*
CCC(C(=O)Nc1ccccc1N1CCCC1)c1ccccc1Cl (stereo not given)	·	·	-0.7	·	9.5	·	·
Fc1ccc(Cn2ccc3ccc(-c4ccc5ccn(Cc6ccccc6)c5c4)cc32)cc1	·	·	17.4	·	13.0	·	·
CCc1ccccc1NC(=O)c1nnn(CC(=O)Nc2cccc(C)c2)c1N	-0.1	1.6	7.7	-6.9	-15.8	·	·
OC(c1ccccc1)(c1ccccc1)C1CCN(CCCNc2cccc(OC(F)(F)F)c2)CC1	·	·	2.4	·	-17.3	·	·
CCCC(=O)NC(c1ccccc1OC)c1ccc2cccnc2c1O (stereo not given)	·	·	·	-2.5	·	·	·
Cc1ccc(OCC(=O)c2cc(C)n(-c3cc(C)on3)c2C)c([N+](=O)[O-])n1	-0.2	2.4	-0.7	-1.3	-0.1	·	·
CCOc1cc(/C=N/Nc2cccc(C(=O)O)c2)ccc1OC(=O)c1ccccc1	-1.3	1.8	36.0*	-3.0	-10.7	82.4*	50.7*
Cc1ccc([N+](=O)[O-])cc1S(=O)(=O)Nc1ccc(-c2ccc(N3CCCC3)nn2)cc1	-0.1	2.8	37.4*	-2.4	-26.2	43.5*	15.5*
Nc1[nH]n2c(=O)cc(-c3ccccc3)nc2c1N=Nc1ccc(S(N)(=O)=O)cc1	-7.2	2.6	44.4*	-15.2	1.2	21.8	5.5*
CC(=O)CC[C@H]1CC[C@]2(CCCN(Cc3nccn3C)C2)O1	·	·	1.7	·	8.6	·	·
CNc1nc(-c2ccccc2)nc(-c2ccc(OC)cc2)c1C#N	-0.7	-0.9	-0.1	-2.2	-0.5	·	·
N=C1/C(=C\c2ccc(OC(=O)c3ccco3)cc2)C(=O)N=C2SC(N3CCCCC3)=NN12	-1.4	0.4	40.0*	-5.8	-14.0	33.2	10.6*
Cc1ccc(/C=N/N=C2/NC(=O)C(CC(=O)Nc3ccccc3)S2)o1 (stereo not given)	0.8	1.1	5.2	-15.6	-9.7	·	·
C[C@@H]1ON(C)[C@H]2C[C@H]3c4[nH]c5c(-c6cc(Cl)cc(Cl)c6)cccc5c4CCN3C(=O)[C@@H]12	1.4	-1.1	5.2	·	1.6	·	·
CC(=O)c1sc(NC(=O)COc2ccc([N+](=O)[O-])cc2)nc1C	-1.9	-0.2	5.4	-3.4	-4.0	·	·

Bioassay records (PubChem)
